# Over roughly 68,000 sequences, “fluorescence intensity (a.u.)” has its median near 9,100; the highest 2% begin near 16,000. The sample holds the highest values, similar sequences and a random draw of the others, so the mix is not that of the screen.
# Biological target: OsWRKY34 (Oryza sativa, UniProt Q0JBA9 1-250)
# Assay: protein-binding microarray (RPBM); PBS, 2% BSA, 51.3 ng/ul salmon testes DNA, 50 uM zinc acetate, 200 nM TF, 25 C, 1 h; high values mean tight binding
# Settings: protein: recombinant; tags: N-terminal polyhistidine and DsRed monomer fusion (pET32a); label: CyDye5-dUTP incorporated in the synthesized complementary strand; 3' TTTTT single-stranded linker to array surface; dsDNA, one strand shown
# Method in brief: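 The binding signal is fluorescence intensity per array feature (arbitrary units). Readings came from an Axon 4000B scanner after a washed, 2% BSA-blocked, double-stranded custom Agilent array had been incubated for 1 h at 25 °C with 200 nM protein and 50 µM zinc acetate. The protein was a Ni–NTA-purified transcription factor fused N-terminally to polyhistidine and DsRed, expressed in E. coli BL21-CodonPlus.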
# OsWRKY34, sequence (Q0JBA9 entry or part of it): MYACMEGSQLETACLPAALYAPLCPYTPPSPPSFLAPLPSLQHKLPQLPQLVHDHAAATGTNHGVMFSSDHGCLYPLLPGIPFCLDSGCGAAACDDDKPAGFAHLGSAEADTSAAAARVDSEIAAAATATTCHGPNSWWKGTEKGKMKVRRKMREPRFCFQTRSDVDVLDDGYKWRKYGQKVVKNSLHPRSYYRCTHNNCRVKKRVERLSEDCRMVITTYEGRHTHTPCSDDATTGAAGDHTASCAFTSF
row,Sequence,binding signal
1,GGCTGCTTCAGGGGCGTGGGAGAGGTTTGGGGTTGGTTCACGGAGTCACCTAGTGCAG,16000 fluorescence intensity (a.u.)
2,TTTTTGGCTGGTCAAATTTGGCTAGTGTGGGGAGGGTTTTCGGAGTCACCTAGTGCAG,23600 fluorescence intensity (a.u.)
3,TTGATTTCTCTGAGTTTGTGTTCTTGGCATCATCATCATTCGGAGTCACCTAGTGCAG,11400 fluorescence intensity (a.u.)
4,CAACCTCACCTACTTCCACTTCCTCGACACCAACGGCGTCCGGAGTCACCTAGTGCAG,9590 fluorescence intensity (a.u.)
5,CGCTTCCTCGCCGCGCGCGCGCCCGCCATCTCCTCGCCTCCGGAGTCACCTAGTGCAG,9350 fluorescence intensity (a.u.)
6,ATCTCCGCCGCCGCCGCCTCCTACTCGTCGCCCTCCTCCTCGGAGTCACCTAGTGCAG,10300 fluorescence intensity (a.u.)
7,CCGCTGTCGTCGTCTCGTCTCTGTGTGTGTGTCTCCATCACGGAGTCACCTAGTGCAG,8280 fluorescence intensity (a.u.)
8,GTCGTTGACTTTTTAACCACAACGTTTGACCATTCGTCTTCGGAGTCACCTAGTGCAG,21800 fluorescence intensity (a.u.)
9,TCCTCATCTTGTGCTCTCAAGTGTTTTAAGTGCTCTCTTTCGGAGTCACCTAGTGCAG,10500 fluorescence intensity (a.u.)
10,CGTCCTTATTGTGGTTTTCCACGTGTTTGTCTCTGTGTTTCGGAGTCACCTAGTGCAG,13300 fluorescence intensity (a.u.)
11,TCCCTCCGTTTTTTAATAGATGATGCCGTTGACTTTTTCTCGGAGTCACCTAGTGCAG,19300 fluorescence intensity (a.u.)
12,TTATATTTTGGGACGGAGTATTACTTTGAATCCCTTTTCCCGGAGTCACCTAGTGCAG,8280 fluorescence intensity (a.u.)
13,CCATCGGTACCATCTGTTTCGTCTACTTCCTTTGTAATCTCGGAGTCACCTAGTGCAG,9150 fluorescence intensity (a.u.)
14,CGAGGTTCTTTGCTTCATACTTTTTTTTGGTGTTCTACTTCGGAGTCACCTAGTGCAG,11200 fluorescence intensity (a.u.)
15,TGGTTGGTTTGTTGGGTTCTTTTCCTTTTTTTTGTTTCTTCGGAGTCACCTAGTGCAG,26700 fluorescence intensity (a.u.)
16,CACACACACAAATCCACAAGTAGACATCCTTCCATGTCTTCGGAGTCACCTAGTGCAG,8380 fluorescence intensity (a.u.)
17,TTGCTTCCTTTGTCCTTACTGACATTATTACCTCAGAGACCGGAGTCACCTAGTGCAG,8870 fluorescence intensity (a.u.)
18,GTTGACCGTTGACCTTTTTGTGGGTCAACTCAATCAAGACCGGAGTCACCTAGTGCAG,16600 fluorescence intensity (a.u.)
19,ACTTTTTTAAACATGTTTGGCCGTTCGTCTTATTCAAAAACGGAGTCACCTAGTGCAG,9620 fluorescence intensity (a.u.)
20,ACTCTCCCGTTATTGCCGCCACCGGACCGCTAGCTCCGCACGGAGTCACCTAGTGCAG,9570 fluorescence intensity (a.u.)
21,TGAACACACGCACGCAAACCCTACCTCCATGAGTATCTTCCGGAGTCACCTAGTGCAG,10500 fluorescence intensity (a.u.)

row,Sequence,binding signal
1,GTTCATATAGTACGTACTTTTATTCGTTAGTATATATGACCGGAGTCACCTAGTGCAG,9410 fluorescence intensity (a.u.)
2,TTTTAAACATGTTTGACCGTTCGTCTTATTCAAAAAATTTCGGAGTCACCTAGTGCAG,8310 fluorescence intensity (a.u.)
3,AACCACCTGAATTTCGTCGAATTTTACCAATTCTGCTGAACGGAGTCACCTAGTGCAG,9120 fluorescence intensity (a.u.)
4,CAGGAGGGGTGGGTTGTTGTTCGGTGGTGTGGACCCGTGCCGGAGTCACCTAGTGCAG,17700 fluorescence intensity (a.u.)
5,ACTACTCACTCTTCATTGCTTTTTTTTTTCTCTCTCTAGCCGGAGTCACCTAGTGCAG,9600 fluorescence intensity (a.u.)
6,ACGGTTGTGTATTTCATAGTAGGGTGTAAATGTACGCTGACGGAGTCACCTAGTGCAG,8030 fluorescence intensity (a.u.)
7,GCATGTGTTCGTTATGTGTGGTTGGAGATTTTCTCCCACACGGAGTCACCTAGTGCAG,8470 fluorescence intensity (a.u.)
8,GTATGTGGGTGGTGGTATTTTTTTTATCCTGGTTACGACCCGGAGTCACCTAGTGCAG,19700 fluorescence intensity (a.u.)
9,CTTCTTCGATCTCCGGCAATCGCTCCATCGATCGGCGCTTCGGAGTCACCTAGTGCAG,8370 fluorescence intensity (a.u.)
10,TGACTTTTTATCATATGTTTGACCGTTCGTCTTATTCAAACGGAGTCACCTAGTGCAG,10900 fluorescence intensity (a.u.)
11,ATCTGTAGTCCGTTGCTCTTCTCTCTCATATTTTATCTCGCGGAGTCACCTAGTGCAG,11700 fluorescence intensity (a.u.)
12,AGTGTTAATCTTACTCCTTGTTGTATATTGCTAAGTTTTTCGGAGTCACCTAGTGCAG,12900 fluorescence intensity (a.u.)
13,ACGCACCAAAACACACGATCCTCTCGGATAAATCACAGCCCGGAGTCACCTAGTGCAG,27500 fluorescence intensity (a.u.)
14,TTGGGTTGGGTCTTGGGTTTGGTGGTTTGAATTTGGTGTGCGGAGTCACCTAGTGCAG,13100 fluorescence intensity (a.u.)
15,GATTTAGCCAGTATAATTTGGCTTCTTACCTATCCATTTTCGGAGTCACCTAGTGCAG,9130 fluorescence intensity (a.u.)
16,ACCTCTTATTTGACTTTTTCACTATTTTGAAATACGAAAACGGAGTCACCTAGTGCAG,9360 fluorescence intensity (a.u.)
17,CTAATCCCCTCTAGCTAGCCTCTTTTTTCTCCATTTGTTTCGGAGTCACCTAGTGCAG,11100 fluorescence intensity (a.u.)
18,TCGCCGCTTTCCCTTTCTCCCCTGCGCTCTCACGTCAAACCGGAGTCACCTAGTGCAG,8970 fluorescence intensity (a.u.)
19,CATATACTCCCTCCGTTTTTTAATAGATGACGCCGTTGACCGGAGTCACCTAGTGCAG,12300 fluorescence intensity (a.u.)
20,AGAATGTTTGCTCAAAGTATGTTTTTGTCATCTGTTTTTCCGGAGTCACCTAGTGCAG,8800 fluorescence intensity (a.u.)
21,CCTCTTGCTATGTGCTGCTCTTCCTTGTTCTTCTTGCCTACGGAGTCACCTAGTGCAG,10800 fluorescence intensity (a.u.)

row,Sequence,binding signal
1,GGTTGTGTTCTTGTTGGCGAGGAGGAGAGAGGGGTGGGGTCGGAGTCACCTAGTGCAG,14700 fluorescence intensity (a.u.)
2,AATCTAACGGGTGGGTCTCATGTATTGATGAGGAAGAAGACGGAGTCACCTAGTGCAG,20800 fluorescence intensity (a.u.)
3,ATCCGATCTCTCTTCTCATTCTCTTCTCTTGGTTTGGGGTCGGAGTCACCTAGTGCAG,8220 fluorescence intensity (a.u.)
4,ACATTTCTGTTATTCCCCGCGGACAAGTCACAACTACTTCCGGAGTCACCTAGTGCAG,9830 fluorescence intensity (a.u.)
5,ACTGTGATACATTCTACATAATTTATTCATTTATTTGCATCGGAGTCACCTAGTGCAG,8900 fluorescence intensity (a.u.)
6,GTGTCCTTTTCTTTTTTTTCTTCTTTTCTTTTTCTTTTTCCGGAGTCACCTAGTGCAG,9510 fluorescence intensity (a.u.)
7,TCCGCTTCTGCTATCTCTCGTCACTCTTCAGTCTTCACCTCGGAGTCACCTAGTGCAG,8050 fluorescence intensity (a.u.)
8,TTAACTGCAACCATAAGTTTCTGCGCCTAACTTTGATCGTCGGAGTCACCTAGTGCAG,8850 fluorescence intensity (a.u.)
9,ACACAGCCACACACCAACATGCCCTTCAGGTCTTCACACTCGGAGTCACCTAGTGCAG,9550 fluorescence intensity (a.u.)
10,GGTCAAATTCTCATTTTGCAATATCCCACAGCTAATTACACGGAGTCACCTAGTGCAG,9540 fluorescence intensity (a.u.)
11,GCTTTATCGTGCAAACACCTAAGCTGATAAAGGCAAAGGTCGGAGTCACCTAGTGCAG,23200 fluorescence intensity (a.u.)
12,GGGAGGAGGAGGAGGAGAAGGGCGGCGGGAGGAGGGGCGACGGAGTCACCTAGTGCAG,14000 fluorescence intensity (a.u.)
13,TTGTCTCCTATCTTGTGCCGTGCCTTCTTAAACCATTGCTCGGAGTCACCTAGTGCAG,8610 fluorescence intensity (a.u.)
14,CACTCCACCATTGTCATCTTTACTATCGGTAATTGTTGATCGGAGTCACCTAGTGCAG,8440 fluorescence intensity (a.u.)
15,GTTTTACACTATTCACGTTCAACGTTTGACCGTTCGTCTTCGGAGTCACCTAGTGCAG,13400 fluorescence intensity (a.u.)
16,TTAATTTCACGGTTTCATCTCGACATCTCATCATCTGTTTCGGAGTCACCTAGTGCAG,12100 fluorescence intensity (a.u.)
17,GGAGCGCTGGGAGGAAGGGCGTAGGGAGGGAGGGGTGAGGCGGAGTCACCTAGTGCAG,11600 fluorescence intensity (a.u.)
18,GATCGTGGAATTAATTCCACCTTAGTTGTTATGGGCGGGTCGGAGTCACCTAGTGCAG,11400 fluorescence intensity (a.u.)
19,ACCAAACCCACGGCCTGGCCCACTGTCAGTACTAAGATAGCGGAGTCACCTAGTGCAG,9120 fluorescence intensity (a.u.)
20,TTTGGGATAAATCATGAGGGGTTAAAAGTTGTTATATTTTCGGAGTCACCTAGTGCAG,10100 fluorescence intensity (a.u.)
21,GGGGTGGTTTTGGCTGAGCTGCTTGTGTCCTCTTCTTGCTCGGAGTCACCTAGTGCAG,18400 fluorescence intensity (a.u.)

row,Sequence,binding signal
1,ATCGACCCTTGCGCGGACTCCGCTCTCTTGTTGACCACCTCGGAGTCACCTAGTGCAG,14600 fluorescence intensity (a.u.)
2,GTGGTGGTGCGCGGCGGCGGCGGCGGGGAGGGGTGTGTGTCGGAGTCACCTAGTGCAG,24500 fluorescence intensity (a.u.)
3,CGGCTAGGGTTTGTTTTTCTTTTCTTTTTTTCCTTTTCTTCGGAGTCACCTAGTGCAG,14300 fluorescence intensity (a.u.)
4,GTCTTTTGGTGGGTGGGAAATCACTTCCATTTCCCATTAGCGGAGTCACCTAGTGCAG,11300 fluorescence intensity (a.u.)
5,GGGGTGACATTTCAATTGTTTTTCTCTTATATTTGTAATCCGGAGTCACCTAGTGCAG,20100 fluorescence intensity (a.u.)
6,TTCAAAATATTTGACACCGTTGACTTTTTAGTACGTGTTTCGGAGTCACCTAGTGCAG,18200 fluorescence intensity (a.u.)
7,GCCTGCTGTTCCTTTTAGTTTCTCCAAGCTCCTGCCAACACGGAGTCACCTAGTGCAG,8320 fluorescence intensity (a.u.)
8,TCAGTGGACTCGGTTCTGTTTTTTTGTCACTCCACTGGCACGGAGTCACCTAGTGCAG,9610 fluorescence intensity (a.u.)
9,TAGTACAATGGGTGCCCTCAACGGAATAAACCGCTATACCCGGAGTCACCTAGTGCAG,37000 fluorescence intensity (a.u.)
10,CCGTTTCAAAATATTTGACACCGTTGACTTTTTAGTACGTCGGAGTCACCTAGTGCAG,26800 fluorescence intensity (a.u.)
11,TGCCTGTAGTGGCGGTTGGGGATGCGGATAAGGCGAGGGGCGGAGTCACCTAGTGCAG,14500 fluorescence intensity (a.u.)
12,CCTGATCGGATTTGGTTGGCTGGTGCTCTAGATGATGTACCGGAGTCACCTAGTGCAG,8170 fluorescence intensity (a.u.)
13,TTGATTCCGTGTCGCATATCTGTCTTAATTTCGTGGAAGGCGGAGTCACCTAGTGCAG,9570 fluorescence intensity (a.u.)
14,ATCCTCACGTAATATACACCTTCGTACCATAATATAATAACGGAGTCACCTAGTGCAG,8250 fluorescence intensity (a.u.)
15,GCAATCCGTGTAATTAATTATTTTTTCGTTTATACTCTCTCGGAGTCACCTAGTGCAG,10200 fluorescence intensity (a.u.)
16,GCCATTTGTACGTTTCTATTTTCTCAGTAATCAGACCATTCGGAGTCACCTAGTGCAG,11600 fluorescence intensity (a.u.)
17,GATCATCTGGTGGTGTGTTCTACGGGTTGCAGCTTCTTTCCGGAGTCACCTAGTGCAG,10600 fluorescence intensity (a.u.)
18,CCCAGATTCGCCCCGCACCGCACCGCCCTTGGCTCGCCCCCGGAGTCACCTAGTGCAG,8340 fluorescence intensity (a.u.)
19,CAAAGTTGTGTGTTGTGAAGTGTGAAGGAGAGCTCTATTTCGGAGTCACCTAGTGCAG,8610 fluorescence intensity (a.u.)
20,CTGAGTGGCTGGGTGGGGTAGTGAAAAAAATCATCGCGCGCGGAGTCACCTAGTGCAG,18200 fluorescence intensity (a.u.)
21,GTTTTTGTGCTTGGTGGTGGTGGTGGGTGATTTGCAGGGGCGGAGTCACCTAGTGCAG,31700 fluorescence intensity (a.u.)
